Results from the supplement of paper PMC6331611.
Several values for one entry are separate records, joined by “and”; a condition that tells them apart may be missing. Identical values can stand only once. ± gives the standard deviation of the averaged measurements. In all, about 1,600 compounds were measured (“normalized intracellular growth (luminescence, IQM-normalized) in RAW264.7 macrophages”: median about 1, lowest 2% from about 0.43 on). Only a selection was taken, and the lowest values are over-represented in it overall.

System: Salmonella enterica serovar Typhimurium SL1344
Test: normalized intracellular growth (luminescence, IQM-normalized) in RAW264.7 macrophages (fraction of plate interquartile mean); higher = more bacterial growth (less inhibition)
Details: 10 µM

SMILES | normalized intracellular growth (time point: T3 (3 h)) | normalized intracellular growth (time point: Tfinal (~6 h))
C[C@]12CCC(=O)C=C1CC[C@@H]1[C@@H]2[C@@H](O)C[C@@]2(C)[C@H]1CC[C@]2(O)C(=O)COP(=O)(O)O | 0.9812 ± 0.0046 | 0.999 ± 0.047
C=CCCCCCCCCC(=O)[O-].C=CCCCCCCCCC(=O)[O-].[Zn+2] | 1 ± 0.048 | 0.832 ± 0.1
Cc1ncc([N+](=O)[O-])n1C | 0.936 ± 0.053 | 0.98 ± 0.1
O=C(NCCCN1CCOCC1)c1ccc(Cl)cc1 | 1.25 ± 0.11 | 1.35 ± 0.15
CC(C)Nc1ncccn1 | 0.928 ± 0.053 | 1.05 ± 0.2
CCn1cc(C(=O)O)c(=O)c2ccc(C)nc21 | 0.994 ± 0.03 | 0.881 ± 0.37
CC(=O)N(CC(O)CO)c1c(I)c(C(=O)NCCO)c(I)c(C(=O)NCC(O)CO)c1I (stereo unspecified) | 0.938 ± 0.063 | 1.17 ± 0.091
C[C@H]1C[C@@H]2[C@H]([C@@H](O)C[C@@]3(C)[C@H]2CC[C@]3(O)C(=O)CO)[C@@]2(C)C=CC(=O)C=C12 | 1.07 ± 0.02 | 0.417 ± 0.054
CCOC(=O)C1=C[C@@H](OC(CC)CC)[C@H](NC(C)=O)[C@@H](N)C1 | 1.01 ± 0.021 | 1.33 ± 0.15
CCCCCCCCCc1ccc(OCCOCCOCCOCCOCCOCCOCCOCCOCCO)cc1 | 0.99 ± 0.013 | 1.1 ± 0.048
OC[C@@H](O)[C@@H](O)CO | 0.947 ± 0.1 | 1.08 ± 0.11
COc1c2occc2cc2ccc(=O)oc12 | 1.15 ± 0.034 | 1.36 ± 0.076
COc1cc([C@@H]2c3cc4c(cc3[C@@H](O[C@@H]3O[C@@H]5CO[C@@H](c6cccs6)O[C@H]5[C@H](O)[C@H]3O)[C@H]3COC(=O)[C@H]23)OCO4)cc(OC)c1O | 1.1 ± 0.049 | 1.016 ± 0.0097
CC(C)(C)C(=O)C(Oc1ccc(Cl)cc1)n1ccnc1 (stereo unspecified) | 1.042 ± 0.0043 | 1.12 ± 0.016
CC[C@H]1OC(=O)[C@H](C)[C@@H](O[C@H]2C[C@@](C)(OC)[C@@H](O)[C@H](C)O2)[C@H](C)[C@@H](O[C@@H]2O[C@H](C)C[C@H](N(C)C)[C@H]2O)[C@](C)(O)C[C@@H](C)CN(C)[C@H](C)[C@@H](O)[C@]1(C)O | 1.05 ± 0.039 | 0.00697 ± 0.00054
OC[C@H]1O[C@@H](O[C@@H]2[C@@H](CO)OC(O)(CO)[C@H]2O)[C@H](O)[C@@H](O)[C@H]1O (mixture of isomers) | 0.999 ± 0.021 | 0.958 ± 0.011
CN(C)c1cnccn1 | 0.967 ± 0.046 | 0.904 ± 0.32
Cc1c(OCC(F)(F)F)ccnc1C[S@@+]([O-])c1nc2ccccc2[nH]1 | 0.98 ± 0.076 | 1.18 ± 0.11
CN(C)[C@@H]1C(O)=C(C(N)=O)C(=O)[C@@]2(O)C(O)=C3C(=O)c4c(O)ccc(Cl)c4[C@@H](O)[C@H]3C[C@@H]12 | 0.727 ± 0.11 | 0.176 ± 0.0084
NC[C@@H]1CC[C@@H](N)[C@@H](O[C@H]2[C@H](O)[C@@H](O[C@H]3O[C@H](CO)[C@@H](O)[C@H](N)[C@H]3O)[C@H](N)C[C@@H]2N)O1 | 1.04 ± 0.023 | 0.976 ± 0.13
O=C1OC2(c3ccc(O)cc3Oc3cc(O)ccc32)c2ccccc21 | 1.02 ± 0.069 | 0.891 ± 0.079
C=NC(C(=O)NC1C(=O)N2C1SC(C)(C)C2C(=O)O)c1ccccc1 (stereo unspecified) | 0.959 ± 0.021 | 1.04 ± 0.011
CC[C@H]1OC(=O)[C@H](C)[C@@H](O[C@H]2C[C@@](C)(OC)[C@@H](O)[C@H](C)O2)[C@H](C)[C@@H](O[C@@H]2O[C@H](C)C[C@H](N(C)C)[C@H]2O)[C@](C)(O)C[C@@H](C)C(=O)[C@H](C)[C@@H](O)[C@]1(C)O | 0.964 and 0.725 | 0.913 and 0.963

SMILES | normalized intracellular growth (time point: T3 (3 h)) | normalized intracellular growth (time point: Tfinal (~6 h))
CC(C)NC(=N)NC(=N)Nc1ccc(Cl)cc1 | 0.664 ± 0.018 | 0.164 ± 0.01
CCCCC(CC)CCC(CC(C)C)OS(=O)(=O)O (stereo unspecified) | 1.03 ± 0.031 | 1.1 ± 0.03
OCc1ccccn1 | 1.02 ± 0.06 | 0.892 ± 0.1
CCC(=O)Oc1ccc2c(c1)CC[C@@H]1[C@@H]2CC[C@]2(C)[C@@H](OC(=O)CC)CC[C@@H]12 | 0.977 ± 0.092 | 0.934 ± 0.089
C[C@H](N[C@@H](CCc1ccccc1)C(=O)O)C(=O)N1Cc2ccccc2C[C@H]1C(=O)O | 1.03 ± 0.079 | 1.08 ± 0.12
O=C(O)C1=C(CSc2nnnn2CS(=O)(=O)O)CS[C@@H]2[C@H](NC(=O)[C@H](O)c3ccccc3)C(=O)N12 | 0.979 ± 0.034 | 0.824 ± 0.19
Cn1nnnc1SCC1=C(C(=O)O)N2C(=O)[C@@H](NC(=O)[C@H](O)c3ccccc3)[C@H]2SC1 | 1.08 ± 0.041 | 1.02 ± 0.17
CCCCC(CC)COC(=O)CC(C(=O)OCC(CC)CCCC)S(=O)(=O)O (stereo unspecified) | 0.943 ± 0.069 | 0.958 ± 0.027
N[C@@H](Cc1ccc(O)cc1)C(=O)O | 0.934 ± 0.037 | 0.846 ± 0.31
CC[n+]1c(-c2ccccc2)c2cc(N)ccc2c2ccc(N)cc21 | 0.993 ± 0.05 | 1.13 ± 0.11
CCOc1ccc(NC(=O)CC(C)O)cc1 (stereo unspecified) | 0.969 ± 0.045 | 1.202 ± 0.0076
CCOc1nc2cccc(C(=O)O)c2n1Cc1ccc(-c2ccccc2-c2nnn[nH]2)cc1 | 0.992 ± 0.057 | 1.04 ± 0.034
Cc1cc(O)cc(C)c1Cl | 1.03 ± 0.075 | 1.11 ± 0.071
CC(=O)OCC(=O)[C@@]1(O)[C@H](OC(C)=O)C[C@H]2[C@@H]3CCC4=CC(=O)C=C[C@]4(C)[C@@]3(F)[C@@H](O)C[C@@]21C | 0.823 ± 0.07 | 1.2 ± 0.034
C[C@@H]1CN(c2c(F)c(F)c3c(=O)c(C(=O)O)cn(C4CC4)c3c2F)C[C@H](C)N1 | 0.986 ± 0.025 | 0.0257 ± 0.0074
OCc1ccccc1O | 1.07 ± 0.017 | 1.01 ± 0.022
CC1COc2c(N3CCN(C)CC3)c(F)cc3c(=O)c(C(=O)O)cn1c23 (stereo unspecified) | 0.856 ± 0.034 | 0.134 ± 0.0023
C=C1CC[C@H](O)C/C1=C/C=C1\CCC[C@]2(C)[C@@H]([C@H](C)/C=C/[C@H](C)C(C)C)CC[C@@H]12 | 1.04 ± 0.059 | 1.2 ± 0.086
CCn1cc(C(=O)O)c(=O)c2cc(F)c(N3CCNCC3)nc21 | 0.916 ± 0.07 | 0.245 ± 0.036
O=c1[nH]c(=O)n([C@H]2C[C@H](O)[C@@H](CO)O2)cc1F | 0.699 ± 0.043 | 0.209 ± 0.03
CC(O)(CC(=O)O)CC(=O)O | 0.971 ± 0.034 | 1.02 ± 0.061
O=C1c2ccccc2C(=O)C1c1ccc(Br)cc1 | 1.08 ± 0.047 | 1.15 ± 0.21
CN(C)c1ccc2nc3ccc(=[N+](C)C)cc-3sc2c1 | 1.29 ± 0.088 | 1.4 ± 0.2

SMILES | normalized intracellular growth (time point: T3 (3 h)) | normalized intracellular growth (time point: Tfinal (~6 h))
CC(=O)OCC(=O)[C@@]1(O)CC[C@H]2[C@@H]3CCC4=CC(=O)C=C[C@]4(C)[C@@]3(Cl)[C@@H](Cl)C[C@@]21C | 0.961 ± 0.062 | 1.13 ± 0.022
O=C(NCc1ccccc1)OCCO | 1.24 ± 0.071 | 1.33 ± 0.083
CC(=O)[C@@]1(O)CC[C@H]2[C@@H]3C=C(Cl)C4=CC(=O)[C@@H]5C[C@@H]5[C@]4(C)[C@H]3CC[C@@]21C | 1.06 ± 0.049 | 0.762 ± 0.26
COc1cc(Cc2cnc(N)nc2N)cc(OC)c1OC | 0.563 ± 0.068 | 0.155 ± 0.025
CCN(CC)CCNC(=O)c1ccc(NC(C)=O)cc1 | 1.03 ± 0.065 | 1 ± 0.12
CC(=O)OCC1=C(C(=O)O)N2C(=O)[C@@H](NC(=O)CSc3ccncc3)[C@H]2SC1 | 1 ± 0.024 | 0.957 ± 0.042
CO[C@H]1C[C@H](O[C@@H]2/C(C)=C/C[C@@H]3C[C@@H](C[C@]4(CC[C@H](C)[C@@H](C5CCCCC5)O4)O3)OC(=O)[C@@H]3C=C(C)/C(=N/O)[C@H]4OC/C(=C\C=C\[C@@H]2C)[C@]43O)O[C@@H](C)[C@@H]1O | 1.01 ± 0.064 | 1.16 ± 0.094
CCCCCCOC(=O)NC(=N)c1ccc(NCc2nc3cc(C(=O)N(CCC(=O)OCC)c4ccccn4)ccc3n2C)cc1 | 1.02 ± 0.01 | 0.97 ± 0.034
CN(C)[C@@H]1C(O)=C(C(N)=O)C(=O)[C@@]2(O)C(O)=C3C(=O)c4c(O)cccc4[C@@](C)(O)[C@H]3C[C@@H]12 | 0.598 ± 0.062 | 0.209 ± 0.048
NCCCC(O)(P(=O)(O)O)P(=O)(O)O | 0.994 ± 0.083 | 1.12 ± 0.14
CN(C)CCc1c[nH]c2ccc(CS(=O)(=O)N3CCCC3)cc12 | 0.989 ± 0.027 | 1.14 ± 0.15
O=c1[nH]c(=O)n([C@H]2C[C@H](O)[C@@H](CO)O2)cc1I | 1.005 ± 0.0041 | 1.01 ± 0.2
NC(=O)c1ccccc1O | 1.04 ± 0.085 | 0.978 ± 0.036
CC12CCC(CC1)C(C)(C)O2 | 1.02 ± 0.024 | 0.96 ± 0.18
CO/N=C1\C[C@]2(C[C@@H]3C[C@@H](C/C=C(\C)C[C@@H](C)/C=C/C=C4\CO[C@@H]5[C@H](O)C(C)=C[C@@H](C(=O)O3)[C@]45O)O2)O[C@H](/C(C)=C/C(C)C)[C@H]1C | 0.979 ± 0.022 | 0.831 ± 0.033
O=C1C2CC3CC1CC(O)(C3)C2 | 1 ± 0.017 | 1.06 ± 0.065
CS(=O)(=O)c1ccc([C@@H](O)[C@@H](CF)NC(=O)C(Cl)Cl)cc1 | 1.27 ± 0.096 | 0.22 ± 0.17
CNC(=O)c1c(I)c(NC(C)=O)c(I)c(C(=O)O)c1I | 1.01 ± 0.056 | 0.883 ± 0.21
Nc1nc(F)nc2c1ncn2[C@@H]1O[C@H](COP(=O)(O)O)[C@@H](O)[C@@H]1O | 0.982 ± 0.061 | 1.16 ± 0.13
S=C=Nc1ccc(N=C=S)cc1 | 1.04 ± 0.035 | 1.01 ± 0.11
C[C@]12C=CC(=O)C=C1CC[C@@H]1[C@@H]2[C@@H](O)C[C@@]2(C)[C@H]1CC[C@]2(O)C(=O)COP(=O)(O)O | 0.954 ± 0.029 | 1.16 ± 0.24
CCN[C@@H]1C[C@H](N)[C@@H](O[C@H]2OC(CN)=CC[C@H]2N)[C@H](O)[C@H]1O[C@H]1OC[C@](C)(O)[C@H](NC)[C@H]1O | 0.986 ± 0.033 | 0.632 ± 0.25
